Experimental findings from PubChem BioAssay are described below.

Values joined by “and” are separate entries in the source; they are usually repeats but may differ in a detail not shown here. Identical values can stand only once. Records with an inconclusive call do not appear. Active and inactive are the calls of the source.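 How the source made its calls, unless noted: active means response below a set limit, under 55% cells CD8-positive and vesicle-bound, and CD8 cells' 90th-percentile brightness under 279; inactive means the rest.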

A short description of assay [1]: yeast TOR pathway RPL19A-GFP modulators, primary screen, cell-based, S. cerevisiae, multiplex flow cytometry (AID 1862; in the data active means percent of DMSO control GFP below about 86%;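 further: lower values mimic rapamycin by blocking the RPL19A rise seen in DMSO cells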). The conditions noted are these: S. cerevisiae RPL19A-GFP strain, flow cytometry fluorescence, 3 h; at 10 µM; stronger effect = lower value. In general terms: In flow cytometry, cells or beads pass a laser one at a time.
Assay [2] is described as follows: modulators of MEP2-GFP levels in yeast, primary screen, S. cerevisiae, multiplex flow cytometry (AID 1867;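 active means GFP response, as percent of the DMSO control, above the screen-wide mean plus 3 SD, about 139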;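 further: median GFP channel fluorescence of barcode-gated MEP2-GFP cells measured by flow cytometry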). As to conditions: S. cerevisiae MEP2-GFP strain, 3 h, at 10 µM, stronger effect = higher value, 100% means same as DMSO wells.
Assay [3] can be described thus: modulators of CIT2-GFP expression in yeast, primary screen, S. cerevisiae, GFP fusion, multiplex flow cytometry (AID 1870;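 active means percent response above a set limit, the screen-wide mean plus 3 SD, cut at about 130% in these data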;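 further: barcoded CIT2-GFP strain pooled with four other GFP strains with rapamycin as positive control; median GFP fluorescence per well over plate mean of DMSO wells so 100% = DMSO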). The conditions noted are these: 3 h, at 10 µM, stronger effect = higher value.
Assay [4] in a line: modulators of LAP4-GFP expression in yeast, primary screen, S. cerevisiae, multiplex flow cytometry (AID 1873;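 active means GFP signal, as percent of the solvent control, above the screen mean plus 3 SD, about 149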). As to conditions: 3 h, at 10 µM, stronger effect = higher value.
A short description of assay [5]: modulators of AGP1-GFP expression in yeast TOR pathway, primary screen, cell-based, multiplex flow cytometry, S. cerevisiae (AID 1887;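 active means GFP signal above the screen-wide mean plus 3 SD, that is over about 124.5% of the solvent control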;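 further: AGP1-GFP fusion strain of S. cerevisiae within a five-strain barcoded multiplex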). The conditions noted are these: 3 h, at 10 µM, stronger effect = higher value.
A short description of assay [6]: inhibitors of CD8+ T cell-vesicle binding, pilot screen, LFA-1/ICAM-1 modulator project, MLPCN validation set, flow cytometry (AID 2523).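 On vesicle binding response: mean PE anti-B7-1 fluorescence of CD8+ cells relative to row control; 100% = QL9-loaded vesicles with DMSO vehicle in the same plate row.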 As to conditions: 2C mouse CD8+ T cells, at 7 µM, stronger effect = lower value; double positive events: measured here: CD8+/vesicle+ event percentage.
In assay [7] the target is Integrin beta-1 (Homo sapiens) + Integrin alpha-4 (Homo sapiens) (UniProt P13612+P05556). Briefly: inhibition of HUTS-21 binding to VLA-4, pilot screen, VLA-4 allosteric modulator project, U937 cells, HUTS-21 mAb, flow cytometry, validation set (AID 2674;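 active means inhibition above 50%, about 3 SD of the validation set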;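 further: antibody binding induced by the VLA-4 ligand LDV present at three times its Kd; 0% = LDV ligand with antibody and no compound and 100% = antibody without LDV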). The conditions noted are these: HUTS-21 LIBS mAb binding, at 6.7 µM, stronger effect = higher value, binding induced by LDV ligand.
Sequence of Integrin beta-1 (Homo sapiens) + Integrin alpha-4 (Homo sapiens) (P05556 whole entry, looked up): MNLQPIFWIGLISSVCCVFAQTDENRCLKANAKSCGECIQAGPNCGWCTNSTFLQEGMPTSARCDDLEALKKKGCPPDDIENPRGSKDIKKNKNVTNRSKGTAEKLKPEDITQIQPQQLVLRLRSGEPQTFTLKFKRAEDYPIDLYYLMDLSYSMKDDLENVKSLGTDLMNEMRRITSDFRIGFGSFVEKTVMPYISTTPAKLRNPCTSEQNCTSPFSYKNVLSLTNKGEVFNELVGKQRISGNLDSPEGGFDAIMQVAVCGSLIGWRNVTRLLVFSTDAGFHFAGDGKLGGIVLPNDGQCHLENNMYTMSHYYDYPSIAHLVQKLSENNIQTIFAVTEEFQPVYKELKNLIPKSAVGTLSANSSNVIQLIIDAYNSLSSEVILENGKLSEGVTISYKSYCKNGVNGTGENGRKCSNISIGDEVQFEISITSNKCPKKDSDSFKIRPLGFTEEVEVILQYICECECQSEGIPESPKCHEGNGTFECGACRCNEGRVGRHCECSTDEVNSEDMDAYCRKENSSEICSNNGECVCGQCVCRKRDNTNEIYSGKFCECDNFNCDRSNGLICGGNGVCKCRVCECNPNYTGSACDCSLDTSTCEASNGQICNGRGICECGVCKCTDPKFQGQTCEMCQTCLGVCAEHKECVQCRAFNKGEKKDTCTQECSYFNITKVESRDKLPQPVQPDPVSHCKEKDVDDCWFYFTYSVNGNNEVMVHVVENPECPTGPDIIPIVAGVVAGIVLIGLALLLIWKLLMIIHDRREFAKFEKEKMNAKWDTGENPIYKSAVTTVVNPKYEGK
Sequence of Integrin beta-1 (Homo sapiens) + Integrin alpha-4 (Homo sapiens) (P13612 whole entry, looked up): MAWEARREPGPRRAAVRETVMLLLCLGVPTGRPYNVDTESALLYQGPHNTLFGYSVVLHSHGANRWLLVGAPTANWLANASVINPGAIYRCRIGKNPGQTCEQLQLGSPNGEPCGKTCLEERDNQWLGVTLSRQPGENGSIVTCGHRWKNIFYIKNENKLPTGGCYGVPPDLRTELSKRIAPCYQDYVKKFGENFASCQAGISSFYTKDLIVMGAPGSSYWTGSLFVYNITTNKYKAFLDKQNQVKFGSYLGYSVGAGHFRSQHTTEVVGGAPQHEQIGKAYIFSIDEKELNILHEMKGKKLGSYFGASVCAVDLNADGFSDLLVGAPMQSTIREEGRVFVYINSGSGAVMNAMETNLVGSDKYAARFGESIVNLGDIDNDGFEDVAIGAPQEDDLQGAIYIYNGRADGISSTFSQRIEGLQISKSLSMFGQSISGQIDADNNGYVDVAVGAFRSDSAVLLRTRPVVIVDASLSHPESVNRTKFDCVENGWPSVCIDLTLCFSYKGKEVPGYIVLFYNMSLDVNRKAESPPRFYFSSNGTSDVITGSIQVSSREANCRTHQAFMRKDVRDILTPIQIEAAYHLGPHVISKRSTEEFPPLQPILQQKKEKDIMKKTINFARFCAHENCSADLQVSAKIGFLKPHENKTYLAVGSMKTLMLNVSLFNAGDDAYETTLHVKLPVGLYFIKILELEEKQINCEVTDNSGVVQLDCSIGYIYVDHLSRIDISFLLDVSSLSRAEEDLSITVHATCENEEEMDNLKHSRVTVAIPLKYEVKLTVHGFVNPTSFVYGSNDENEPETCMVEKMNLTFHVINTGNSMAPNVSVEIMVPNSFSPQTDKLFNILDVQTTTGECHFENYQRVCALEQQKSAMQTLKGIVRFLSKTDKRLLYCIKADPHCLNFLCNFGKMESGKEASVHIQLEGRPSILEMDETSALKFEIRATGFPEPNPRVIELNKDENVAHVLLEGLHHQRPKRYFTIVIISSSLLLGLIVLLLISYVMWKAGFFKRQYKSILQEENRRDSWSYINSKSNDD

A short description of assay [8]: superoxide lowering in aged yeast cells, pilot screen, validation compound set (AID 2706;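 active means superoxide response below 65% of plate, a cut near 3 SD across the whole screen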;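 further: yeast exposed to compound for one week at 30 degrees C before staining; 100% = mean of all compound wells on the same plate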). The conditions noted are these: S. cerevisiae aging, superoxide DHE fluorescence; at 10 µM; stronger effect = lower value.
Assay [9] has as its target Beta-adrenergic receptor kinase 1 (Homo sapiens) (UniProt P25098). Briefly: GRK2 binders displacing RNA aptamer, biochemical, validation, human GRK2, bead flow cytometry (AID 488806;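 active means aptamer binding inhibition above 30%, about 3 SD of noise from non-fluorescent compounds; inactive means inhibition at or below 30%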). The conditions noted are these: bead-bound GRK2, FAM-aptamer displacement, at 10 µM, stronger effect = higher value.
For assay [10], the target named is Beta-2 adrenergic receptor (Homo sapiens) (UniProt P07550). Briefly: beta2AR agonists driving receptor internalization, pilot screen, cell-based, FAP fluorogen, flow cytometry, validation set (AID 504459;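 active means percent response above 42, roughly 3 SD of non-fluorescent test compounds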;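 further: agonist-driven loss of surface beta2AR via internalization measured by FAP dye flow cytometry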). As to conditions: Am2.2-beta2AR cells, FAP surface receptor flow cytometry; at 10 µM; stronger effect = higher value.
Sequence of Beta-2 adrenergic receptor (Homo sapiens) (P07550 whole entry, looked up): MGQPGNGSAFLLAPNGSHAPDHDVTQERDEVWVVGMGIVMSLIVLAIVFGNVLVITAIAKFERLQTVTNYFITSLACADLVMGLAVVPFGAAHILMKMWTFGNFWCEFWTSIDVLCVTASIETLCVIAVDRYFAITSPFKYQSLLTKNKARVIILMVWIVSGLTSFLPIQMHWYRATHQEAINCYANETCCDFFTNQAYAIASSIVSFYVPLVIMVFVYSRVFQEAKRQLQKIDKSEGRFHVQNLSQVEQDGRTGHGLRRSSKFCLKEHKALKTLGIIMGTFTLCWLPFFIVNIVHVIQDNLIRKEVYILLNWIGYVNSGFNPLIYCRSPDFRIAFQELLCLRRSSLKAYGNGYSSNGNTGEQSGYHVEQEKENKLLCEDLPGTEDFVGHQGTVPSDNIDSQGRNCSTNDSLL
Assay [11] concerns the target AP-2 complex subunit beta (Homo sapiens) (UniProt P63010). In words: inhibitors of arrestin peptide binding to AP2, pilot screen, biochemical, validation set, GST-AP2 beads, flow cytometry (AID 504541;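 active means inhibition above 54%, about 3 SD of non-fluorescent compounds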;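 further: AP2 carries R879A mutation and is captured from E. coli lysate; bead-bound FITC arrestin peptide fluorescence measuring arrestin peptide binding to AP2; 0% = DMSO wells and 100% = excess unlabeled arrestin peptide control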). The conditions noted are these: FITC arrestin peptide, at 10 µM, stronger effect = higher value, AP2 beta2 appendage fragment, R879A mutant.
The nature of assay [12]: yeast V-ATPase proton transport modulators, S. cerevisiae, pHLuorin, HTS validation (AID 504600; in the data active means response above about 15%;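 further: plate controls were DMSO for no effect and reference compound for full effect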). The conditions noted are these: S. cerevisiae pHLuorin cytosolic pH, at 10 µM, stronger effect = higher value.
Assay [13] has as its system anti-desmoglein-3 scFv antibody binding to human DSG3. In words: inhibitors of anti-DSG3 scFv binding to DSG3, pilot screen, biochemical, validation compound set, bead-based, flow cytometry (AID 588368;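 active means binding below the plate cutoff, the plate median minus 3 SD, with a reading above zero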;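 further: signal is the median channel fluorescence of bead-bound GFP antibody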). The conditions noted are these: Protein G beads, DSG3-Fc, scFv-GFP binding, at 10 µM, stronger effect = lower value.
Assay [14] in a line: inhibitors of fungal efflux pumps CDR1, CDR2, MDR1, pilot screen, validation compound set, multiplex, phenotypic (AID 588506;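 active means efflux inhibition above 0.42, the validation set average plus 4 SD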;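 further: Nile Red retained in cells so higher fluorescence means more efflux inhibition; 0 = negative control wells and 1 = enniatin B 25 µM full block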). The conditions noted are these: S. cerevisiae pump-expressing triplex, Nile Red efflux flow cytometry; at 10 µM; stronger effect = higher value; the pumps come from Candida albicans.
The target in assay [15] is ATP-binding cassette sub-family B member 6 (Homo sapiens) (UniProt Q9NP58). Briefly: ABCB6 transporter inhibitors, pilot screen, K562-ABCB6 cells, flow cytometry, validation set (AID 588550;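 active means inhibition above the screen-wide mean plus 3 SD, about 51%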;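 further: 0% = DMSO wells and 100% = benzethonium chloride 70 µM positive control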). The conditions noted are these: K562-ABCB6 porphyrin accumulation, 1 h, at 10 µM, stronger effect = higher value.
Sequence of ATP-binding cassette sub-family B member 6 (Homo sapiens) (Q9NP58 whole entry, looked up): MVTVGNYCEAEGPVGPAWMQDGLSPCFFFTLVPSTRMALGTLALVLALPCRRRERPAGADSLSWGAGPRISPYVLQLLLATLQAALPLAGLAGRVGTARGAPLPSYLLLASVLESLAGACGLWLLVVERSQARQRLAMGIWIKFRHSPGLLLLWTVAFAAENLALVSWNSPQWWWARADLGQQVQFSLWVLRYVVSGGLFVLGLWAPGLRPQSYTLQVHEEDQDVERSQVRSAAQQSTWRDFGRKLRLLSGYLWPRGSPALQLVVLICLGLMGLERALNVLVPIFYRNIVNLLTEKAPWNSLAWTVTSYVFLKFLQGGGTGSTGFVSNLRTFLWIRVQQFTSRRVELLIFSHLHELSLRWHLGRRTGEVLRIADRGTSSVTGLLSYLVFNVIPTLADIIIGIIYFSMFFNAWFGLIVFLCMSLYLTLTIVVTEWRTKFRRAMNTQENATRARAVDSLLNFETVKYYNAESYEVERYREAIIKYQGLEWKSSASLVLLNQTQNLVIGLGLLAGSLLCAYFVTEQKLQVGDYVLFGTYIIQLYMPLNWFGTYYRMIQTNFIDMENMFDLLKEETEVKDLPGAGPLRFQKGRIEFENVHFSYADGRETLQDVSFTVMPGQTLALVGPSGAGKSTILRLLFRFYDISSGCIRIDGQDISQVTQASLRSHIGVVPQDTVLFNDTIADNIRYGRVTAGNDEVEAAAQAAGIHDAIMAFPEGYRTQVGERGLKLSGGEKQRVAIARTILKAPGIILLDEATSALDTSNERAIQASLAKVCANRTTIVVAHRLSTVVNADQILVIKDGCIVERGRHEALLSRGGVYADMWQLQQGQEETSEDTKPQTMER
Assay [16] is described as follows: promoters of myeloid differentiation in arrested cells, primary screen, cell-based, GFP/MAC1 double positive, flow cytometry, validation set (AID 588685;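 active means differentiation response of at least 50%, scaled between solvent and reference control, from cells with both markers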;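 further: compound exposure lasts four days before antibody staining and flow analysis; 0% = DMSO wells and 100% = 5 µM fulvestrant positive control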). The conditions noted are these: ER-HoxA9 marrow cells, stronger effect = higher value, normalized: vehicle 0, fulvestrant 100.

Sequence of AP-2 complex subunit beta (Homo sapiens) (P63010 whole entry, looked up, the tested form may be a part, one chain of several): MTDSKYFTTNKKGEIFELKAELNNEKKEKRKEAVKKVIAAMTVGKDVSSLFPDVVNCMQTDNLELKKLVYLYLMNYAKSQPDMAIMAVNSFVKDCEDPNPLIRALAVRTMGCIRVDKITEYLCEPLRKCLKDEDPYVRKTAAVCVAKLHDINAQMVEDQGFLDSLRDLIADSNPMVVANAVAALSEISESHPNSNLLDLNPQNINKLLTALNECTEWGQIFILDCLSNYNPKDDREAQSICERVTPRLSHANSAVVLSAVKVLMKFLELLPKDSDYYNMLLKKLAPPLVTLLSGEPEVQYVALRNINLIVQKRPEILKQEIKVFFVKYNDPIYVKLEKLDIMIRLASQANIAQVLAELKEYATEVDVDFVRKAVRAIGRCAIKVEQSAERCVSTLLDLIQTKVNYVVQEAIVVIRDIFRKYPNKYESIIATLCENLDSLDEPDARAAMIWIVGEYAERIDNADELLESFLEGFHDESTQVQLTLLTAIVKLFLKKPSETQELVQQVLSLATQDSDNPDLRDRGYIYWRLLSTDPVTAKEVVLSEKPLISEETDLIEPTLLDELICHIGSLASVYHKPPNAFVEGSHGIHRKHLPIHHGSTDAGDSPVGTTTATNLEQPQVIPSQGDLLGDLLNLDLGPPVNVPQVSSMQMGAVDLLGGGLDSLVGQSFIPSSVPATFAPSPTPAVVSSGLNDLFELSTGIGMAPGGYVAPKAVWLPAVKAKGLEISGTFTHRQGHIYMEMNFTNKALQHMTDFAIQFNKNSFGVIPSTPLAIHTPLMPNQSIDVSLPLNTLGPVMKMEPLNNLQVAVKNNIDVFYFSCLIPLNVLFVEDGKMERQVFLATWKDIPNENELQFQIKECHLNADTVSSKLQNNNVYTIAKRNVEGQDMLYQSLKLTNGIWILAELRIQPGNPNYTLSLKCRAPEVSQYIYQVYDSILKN
Sequence of Beta-adrenergic receptor kinase 1 (Homo sapiens) (P25098 whole entry, looked up): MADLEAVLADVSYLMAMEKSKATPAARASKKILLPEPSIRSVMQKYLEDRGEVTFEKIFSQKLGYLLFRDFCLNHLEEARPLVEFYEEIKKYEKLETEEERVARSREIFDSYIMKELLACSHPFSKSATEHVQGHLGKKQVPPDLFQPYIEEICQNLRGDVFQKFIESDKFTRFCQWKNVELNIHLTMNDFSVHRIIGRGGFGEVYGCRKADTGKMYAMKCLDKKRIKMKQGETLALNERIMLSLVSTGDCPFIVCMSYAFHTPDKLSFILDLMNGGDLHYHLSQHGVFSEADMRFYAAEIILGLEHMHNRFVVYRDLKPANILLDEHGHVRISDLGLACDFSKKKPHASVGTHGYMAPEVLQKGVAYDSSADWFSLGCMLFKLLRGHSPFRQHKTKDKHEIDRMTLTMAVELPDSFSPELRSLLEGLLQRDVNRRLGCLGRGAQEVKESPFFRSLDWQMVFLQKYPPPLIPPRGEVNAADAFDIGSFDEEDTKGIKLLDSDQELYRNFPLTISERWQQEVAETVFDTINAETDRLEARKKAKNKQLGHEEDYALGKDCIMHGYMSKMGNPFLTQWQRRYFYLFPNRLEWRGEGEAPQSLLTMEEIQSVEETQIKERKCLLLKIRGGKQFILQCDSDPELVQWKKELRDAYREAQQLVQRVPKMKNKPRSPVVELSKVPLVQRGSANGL

As for `O=C(c1cc2cc(Br)ccc2o1)N1CCCC1`, the percent of DMSO control GFP in assay [1] is 101% (inactive). The GFP response vs DMSO in assay [2] is 106% (inactive); in assay [4] it was 139% (inactive). Also, the percent response of DMSO control in assay [3] was 97.6% (inactive). Also, in assay [5], the GFP response, % of DMSO was 99.4% (inactive). In assay [6], this compound came in with a double positive events of 56.9%. In addition, the vesicle binding response in [6] is 146% (inactive). Moreover, the results for the inhibition in [7], in assay [11] and in assay [15] were -5.11% (inactive), -6.7% (inactive) and 9% (inactive), respectively. In addition, the superoxide response (% of plate) in assay [8] was 93.6% (inactive). Besides, the aptamer binding inhibition in [9] was 0% (inactive). Further, the response was -10.4% (inactive) in assay [10] and 0.97% (inactive) in assay [12]. In assay [13], the binding (% of control) was 103% (inactive). The efflux inhibition (fraction of control) in [14] is -0.07 (inactive). In addition, the differentiation response in [16] is -3.11% (inactive).
On to `CCc1cc2c(=O)c(-c3ccc4c(c3)OCCO4)coc2c(CN2CCCCC2C)c1O` (stereo not given), for which the percent of DMSO control GFP in [1] is 103% (inactive). The GFP response vs DMSO in assay [2] is 98.6% (inactive); in assay [4], 103% (inactive). In addition, in assay [3], the percent response of DMSO control is 91.8% (inactive). The GFP response, % of DMSO in [5] is 109% (inactive). Also, the double positive events in assay [6] stood at 63.4%. In addition, in assay [6], the vesicle binding response was 177% (inactive). Moreover, the inhibition (usually the drop in the measured response relative to a control, in per cent) in [7] is 14.2% (inactive); in assay [11], 9.88% (inactive); in [15] it was -2% (inactive). In addition, the superoxide response (% of plate) in assay [8] was 65.8% (inactive). Besides, in assay [9], the aptamer binding inhibition was 2% (inactive). In addition, the response in assay [10] was -18.8% (inactive); in assay [12], 3.99% (inactive). In assay [13], the binding (% of control) was 112% (inactive). In addition, the efflux inhibition (fraction of control) in assay [14] was -0.04 (inactive). Besides, the differentiation response in assay [16] was 15.7% (inactive).
Regarding `COc1cc(C2C(C(C)=O)=C(O)C(=O)N2c2ccc(C)cc2)ccc1O` (stereo not given), the percent of DMSO control GFP in assay [1] is 100% (inactive). Besides, the GFP response vs DMSO in assay [2] is 104% (inactive); in assay [4] it was 97.3% (inactive). In addition, in assay [3], the percent response of DMSO control was 100% (inactive). Moreover, the GFP response, % of DMSO in assay [5] was 97.5% (inactive). Further, the double positive events in assay [6] came out at 57.9%. The vesicle binding response in [6] was 75.1% (inactive). The inhibition in [7] is -16% (inactive); in assay [11], 51.5% (inactive); in assay [15], -2% (inactive). Also, the superoxide response (% of plate) in [8] was 107% (inactive). The aptamer binding inhibition in [9] is 3% (inactive). Further, the response in assay [10] is -1.25% (inactive); in assay [12], -8.34% (inactive). For the same compound, in [13], the binding (% of control) was 95.1% (inactive). In assay [14], the efflux inhibition (fraction of control) was -0.17 (inactive). The differentiation response in assay [16] is 17.8% (inactive).
As for `CC(C)(S)[C@@H](N)C(=O)O`, the percent of DMSO control GFP in [1] is 97.8% (inactive). Further, the GFP response vs DMSO in assay [2] was 109% (inactive); in assay [4], 101% (inactive). Besides, in assay [3], the percent response of DMSO control is 87.2% (inactive). Also, the GFP response, % of DMSO in assay [5] was 98.9% (inactive). The same compound yielded a double positive events in assay [6] of 62.5%. The vesicle binding response in assay [6] was 177% (inactive). Moreover, the inhibition in assay [7] was 0.94% (inactive); in assay [11] it was -6.4% (inactive); in assay [15] it was 5% (inactive). Also, the superoxide response (% of plate) in assay [8] is 85% (inactive). Besides, in assay [9], the aptamer binding inhibition was 6% (inactive). In addition, the response in [10] is 1.94% (inactive); in assay [12] it was 0.19% (inactive). In addition, the binding (% of control) in assay [13] is 98.2% (inactive). Also, the efflux inhibition (fraction of control) in assay [14] was 0.08 (inactive). Further, in [16], the differentiation response was 7.2% (inactive).
`Cc1ccc(N(CC2=NCCN2)c2cccc(O)c2)cc1`: in [1], the percent of DMSO control GFP was 107% (inactive) and 88.9% (inactive) and 106% (inactive). Besides, the GFP response vs DMSO in assay [2] was 107% (inactive) and 126% (inactive) and 96.9% (inactive); in assay [4], 105% (inactive) and 80.3% (inactive) and 113% (inactive). Moreover, the percent response of DMSO control in [3] was 112% (inactive) and 107% (inactive) and 114% (inactive). The GFP response, % of DMSO in [5] was 105% (inactive) and 95.6% (inactive) and 106% (inactive). For the same compound, the double positive events in assay [6] is 48.5% and 66.6% and 52.4%. In assay [6], the vesicle binding response was 164% (inactive) and 159% (inactive) and 183% (inactive). Moreover, the inhibition in [7] was -12.4% (inactive) and 6.46% (inactive) and 1.62% (inactive); in [11], -1.88% (inactive) and 0.96% (inactive) and -11.2% (inactive); in assay [15], 9% (inactive) and 4% (inactive) and 7% (inactive). Besides, the superoxide response (% of plate) in assay [8] was 94.9% (inactive) and 91.2% (inactive) and 102% (inactive). In [9], the aptamer binding inhibition was -2% (inactive) and 0% (inactive) and -7% (inactive). Further, the response was -2.19% (inactive) in assay [10]; 1.2% (inactive) and -3.77% (inactive) and 0.74% (inactive) in [12]. The binding (% of control) in assay [13] was 98.2% (inactive) and 102% (inactive) and 97.7% (inactive). Also, the efflux inhibition (fraction of control) in assay [14] is -0.05 (inactive) and 0.23 (inactive) and -0.24 (inactive). Also, the differentiation response in assay [16] is -34.1% (inactive) and 3.28% (inactive) and -18% (inactive).
